Potency data for seven compounds are collected here from PubChem BioAssay (Tox21).

Test [1] can be described thus: Nuclear factor erythroid 2-related factor 2/antioxidant responsive element (Nrf2/ARE) small molecule agonists: qHTS cell viability counter screen in human keratinocytes (AID 1919968; active means well fitted curve in the direction sought with a large enough effect in the repeat runs; an effect the other way counts as inactive or inconclusive; further: nearly all actives have a fitted effect of over 55% in size). The method, boiled down:
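Parallel cytotoxicity read: KeratinoSens HaCaT cells, compound treatment 23 h, viability by CellTiter-Fluor fluorescence 1 h post-reagent.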
A general note: qHTS replaces the single test concentration by a dilution series.

For test [2], the target named is Gonadotropin-releasing hormone receptor (Homo sapiens) (UniProt P30968). Briefly: Human gonadotropin-releasing hormone receptor (GnRHR) small molecule agonists, calcium flux assay in GnRHR-HEK293 cells (AID 1920063). Further: nearly all actives have a fitted effect of over 35% in size. The method, boiled down: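 Calcium flux, agonist mode, human GnRHR stably integrated in HEK293; dye 1 h at 37 C before compound; Ex/Em=480/540 kinetic read, 3 min; 15 concentrations, triplicate.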
Chain of Gonadotropin-releasing hormone receptor (Homo sapiens) (P30968 whole entry, looked up): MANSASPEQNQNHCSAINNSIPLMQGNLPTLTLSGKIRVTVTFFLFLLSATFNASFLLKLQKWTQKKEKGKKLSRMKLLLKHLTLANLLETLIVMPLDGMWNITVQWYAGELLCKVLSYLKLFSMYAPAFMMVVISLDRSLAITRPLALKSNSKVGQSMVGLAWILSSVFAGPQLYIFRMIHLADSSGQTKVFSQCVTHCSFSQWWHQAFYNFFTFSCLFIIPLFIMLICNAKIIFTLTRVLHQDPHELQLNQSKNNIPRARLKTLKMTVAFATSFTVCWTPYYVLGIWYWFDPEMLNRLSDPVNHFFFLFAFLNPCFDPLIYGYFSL

Test [3] deals with KiSS-1 receptor (Homo sapiens) (UniProt Q969F8). Briefly: Human kisspeptin (KISS1R) small molecule agonists, calcium flux assay in KISS1R-HEK293 cells (AID 1920064; active means well fitted curve in the direction sought with a large enough effect in the repeat runs; an effect the other way counts as inactive or inconclusive). The method, boiled down: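 Triplicate 15-concentration series were applied to dye-loaded human KISS1R HEK293 cells, and agonist-evoked calcium fluorescence was captured for 3 min.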
Chain of KiSS-1 receptor (Homo sapiens) (Q969F8 whole entry, looked up): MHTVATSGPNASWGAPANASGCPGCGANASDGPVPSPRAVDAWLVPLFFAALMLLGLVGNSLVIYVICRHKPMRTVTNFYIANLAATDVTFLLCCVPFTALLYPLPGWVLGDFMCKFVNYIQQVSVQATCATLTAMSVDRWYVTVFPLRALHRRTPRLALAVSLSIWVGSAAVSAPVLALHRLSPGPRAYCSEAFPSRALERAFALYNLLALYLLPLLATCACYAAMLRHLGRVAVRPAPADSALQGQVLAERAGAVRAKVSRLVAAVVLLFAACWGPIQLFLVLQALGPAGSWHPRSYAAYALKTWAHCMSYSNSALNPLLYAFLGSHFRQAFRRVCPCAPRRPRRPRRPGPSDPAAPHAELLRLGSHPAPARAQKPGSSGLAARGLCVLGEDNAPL
(In general: Calcium flux is commonly read through the fluorescence of an indicator in the cells.)

Test [4] in a line: G protein-coupled receptor (GPCR) small molecule agonists, calcium flux assay: HEK293 wild type cell line counter screen (AID 1920065). The method, boiled down: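 Non-specific calcium responders were flagged by adding DMSO-dissolved compounds to dye-loaded cells and reading 480/540 nm fluorescence each second for 3 min; ATP served as positive control.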
Test [5] is described as follows: p53 small molecule agonists, cell-based qHTS assay with human liver microsomes (AID 1963577).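 Further: p53 response element beta-lactamase reporter cells with liver microsomes plus NADPH.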 The method, boiled down: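 16 h, 37 C exposure of p53RE-bla cells to compounds with human liver microsomes and NADPH (0.5 mg/mL final each); detection via LiveBLAzer mixture, 2 h dark at room temperature.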
Test [6] is described as follows: p53 small molecule agonists, cell-based qHTS assay with rat liver microsomes (AID 1963578). The method, boiled down:
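With rat liver microsomes and NADPH present (0.5 mg/mL final each), p53RE-bla cells are treated with compound for 16 h at 37 C. LiveBLAzer detection mixture is then applied for 2 h at room temperature in the dark.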

Test [7] is described as follows: p53 small molecule agonists, cell-based qHTS assay with human liver microsomes: qHTS cell viability counter screen (AID 1963579). Further: nearly all actives have a fitted effect of over 45% in size. The method, boiled down: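 In this multiplexed counter screen, the reporter plates were subsequently treated with CellTiter-Glo so that cell viability, reflected by luminescence, could be recorded for p53RE-bla cells dosed 16 h with compounds under microsomal activation (HLM and NADPH).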

Test [8] in a line: p53 small molecule agonists, cell-based qHTS assay with rat liver microsomes: qHTS cell viability counter screen (AID 1963580). Further: nearly all actives have a fitted effect of over 45% in size. The method, boiled down:
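Cytotoxicity counter screen: intracellular ATP read by CellTiter-Glo luminescence in the p53 reporter wells. HCT-116 p53RE-bla cells were treated for 16 h at 37 C alongside rat liver microsomes and NADPH, each 0.5 mg/mL final.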

A short description of test [9]: p53 small molecule agonists, cell-based qHTS assay: qHTS cell viability counter screen (AID 1963581). Further: nearly all actives have a fitted effect of over 45% in size. The method, boiled down:
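Multiplexed with the reporter read, a CellTiter-Glo step (30 min, room temperature) gauges ATP-based viability of HCT-116 p53RE-bla cells after 16 h compound incubation at 37 C.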

Test [10] is described as follows: p53 small molecule agonists, cell-based qHTS assay (AID 1963582; active means well fitted activation curve with a large enough effect in the signal ratio in the repeat runs, not every such curve was filed as active; the % refers to the signal ratio). The method, boiled down: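 Beta-lactamase reporter cells (p53RE-bla) treated with compounds for 16 h at 37 C; FRET substrate, 2 h, room temperature; fluorescence intensity.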
Test [11] concerns the target 5-hydroxytryptamine receptor 2A (Homo sapiens) (UniProt P28223). Briefly: 5-hydroxytryptamine receptor 2A (HTR2A) small molecule antagonists, cell-based qHTS assay (AID 1963586). Further: nearly all actives have a fitted effect of over 45% in size. The method, boiled down:
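CHO cells stably expressing human HTR2A were plated for 18 h at 37 C, then loaded with calcium dye for 1 h. Compounds were preincubated 5 min at room temperature before DOI (4 nM solution) was added. Kinetic fluorescence was read for 3 min.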

Test [12] shares this target. Briefly: 5-hydroxytryptamine receptor 2A (HTR2A) small molecule agonists, cell-based qHTS assay (AID 1963587). Further: nearly all actives have a fitted effect of over 30% in size. The method, boiled down: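 Kinetic calcium-flux fluorescence (2 min, 1 sec intervals) after compound addition in agonist mode. HTR2A-CHO cells were cultured 18 h, then dye-loaded 1 h at 37 C.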
The target of test [13] is Muscarinic acetylcholine receptor M1 (Homo sapiens) (UniProt P11229). Briefly: Cholinergic receptor muscarinic 1 (CHRM1) small molecule antagonists, cell-based qHTS assay (AID 1963588). Further: nearly all actives have a fitted effect of over 40% in size. The method, boiled down: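 Compounds were tested at 15 concentrations in three independent runs. Dye-loaded CHRM1-CHO cells were exposed 5 min at room temperature before stimulation by acetylcholine added at 50nM. Intracellular calcium was read kinetically on FDSS for 3 min.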
Chain of Muscarinic acetylcholine receptor M1 (Homo sapiens) (P11229 whole entry, looked up): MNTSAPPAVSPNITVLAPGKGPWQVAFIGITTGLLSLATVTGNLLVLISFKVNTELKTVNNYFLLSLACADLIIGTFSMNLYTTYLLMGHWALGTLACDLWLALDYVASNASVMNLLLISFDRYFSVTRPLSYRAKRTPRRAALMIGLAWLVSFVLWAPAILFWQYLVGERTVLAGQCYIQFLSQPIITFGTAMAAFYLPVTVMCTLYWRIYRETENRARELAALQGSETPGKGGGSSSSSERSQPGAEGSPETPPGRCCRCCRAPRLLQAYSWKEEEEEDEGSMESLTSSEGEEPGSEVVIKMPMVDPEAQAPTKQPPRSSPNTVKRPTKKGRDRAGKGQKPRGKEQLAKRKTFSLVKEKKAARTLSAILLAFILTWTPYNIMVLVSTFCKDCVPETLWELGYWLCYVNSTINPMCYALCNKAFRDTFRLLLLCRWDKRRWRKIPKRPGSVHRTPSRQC

The target is the same in test [14]. Kind of test: Cholinergic receptor muscarinic 1 (CHRM1) small molecule agonists, cell-based qHTS assay (AID 1963589). Further: nearly all actives have a fitted effect of over 35% in size. The method, boiled down: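 qHTS, 15-point titration, 3 independent runs: compounds pin-transferred onto dye-loaded CHRM1-CHO cells (human M1), calcium fluorescence followed every second to detect agonism.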
Test [15] can be described thus: cAMP Responsive Elements (CRE) small molecule agonists, cell-based qHTS assay (AID 1963590). The method, boiled down:
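Quantitative HTS for CRE agonists: HEK 293T CRE-bla cells, overnight plating, 3 h compound incubation at 37 C/5% CO2, then 2 h room-temperature LiveBLAzer B/G FRET substrate loading.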

Test [16] can be described thus: cAMP Responsive Elements (CRE) small molecule antagonists, cell-based qHTS assay (AID 1963591; active means well fitted inhibition curve with a large enough effect in the signal ratio in the repeat runs, not every such curve was filed as active; the % refers to the signal ratio). The method, boiled down: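 Fluorescence intensity from cleaved LiveBLAzer B/G substrate (2 h, room temperature) quantified CRE-bla activity in HEK 293T cells exposed 3 h to compound with 0.25 uM final NKH477.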
In test [17] the target is Beta-2 adrenergic receptor (Homo sapiens) (UniProt P07550). Briefly: Adrenergic beta2 receptor (ADRB2) small molecule antagonists, cell-based qHTS assay (AID 1963592). Further: series mostly up to about 92 µM; nearly all actives have a fitted effect of over 50% in size. The method, boiled down: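 Assay format: CHO-ADRB2 cells, 18-20hr seeding at 37C/5% CO2, then compound plus 1nM isoproterenol agonist mix for 0.5hr RT. Homogeneous time-resolved fluorescence cAMP detection after 1hr, expressed as 665/615 nm ratio.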
Chain of Beta-2 adrenergic receptor (Homo sapiens) (P07550 whole entry, looked up): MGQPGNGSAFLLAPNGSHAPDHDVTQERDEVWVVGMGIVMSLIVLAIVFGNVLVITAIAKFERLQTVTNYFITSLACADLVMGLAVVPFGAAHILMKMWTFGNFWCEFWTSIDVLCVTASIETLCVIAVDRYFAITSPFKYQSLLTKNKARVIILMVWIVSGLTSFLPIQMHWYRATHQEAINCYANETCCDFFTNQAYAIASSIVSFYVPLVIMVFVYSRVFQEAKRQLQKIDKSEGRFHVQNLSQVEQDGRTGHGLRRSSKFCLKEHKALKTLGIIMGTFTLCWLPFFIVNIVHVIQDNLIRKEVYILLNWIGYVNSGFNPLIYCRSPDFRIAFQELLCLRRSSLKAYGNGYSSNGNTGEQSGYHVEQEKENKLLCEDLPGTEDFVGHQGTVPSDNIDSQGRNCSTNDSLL

Test [18] has the same target. Kind of test: Adrenergic beta2 receptor (ADRB2) small molecule agonists, cell-based qHTS assay (AID 1963593).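 Further: CHO cells stably overexpressing human ADRB2.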 The method, boiled down:
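CHO cells stably over-expressing ADRB2 were plated overnight at 37C, then dosed with compounds plus a stimulation mix containing 100uM IBMX and 25uM Ro-20-1724 for 0.5hr at room temperature. cAMP was measured by HTRF competition, 1hr.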

Test [19] addresses D(2) dopamine receptor (Homo sapiens) (UniProt P14416). Briefly: Dopamine D2 receptor (DRD2) small molecule agonists, cell-based qHTS assay (AID 1963594). Further: nearly all actives have a fitted effect of over 35% in size. The method, boiled down:
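cAMP accumulation in DRD2-HEK293 cells measured by HTRF after 1 h detection; compounds added 10 min before NKH477 (200nM […]) forskolin-analogue stimulation, 30 min at room temperature, with Ro20-1724 present at 0.1 mM final.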

Test [20] has the same target. Kind of test: Dopamine D2 receptor (DRD2) small molecule antagonists, cell-based qHTS assay (AID 1963595; active means well fitted inhibition curve with a large enough effect in the signal ratio in the repeat runs, with a control signal flat; the % refers to the signal ratio; further: potency means the concentration at half of the fitted maximal effect). The method, boiled down: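 In this cell-based antagonist screen, compounds act for 10 min at room temperature before a 30 min challenge with 12 nM quinpirole and 200 nM NKH477. cAMP is quantified by HTRF competition in DRD2-HEK293 cells containing 0.1 mM Ro20-1724.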

Values without a mark were called inactive. Results filed as inconclusive are left out. Activity calls are given as the source filed them. Unless noted, the call rests on the fitted dose curve.

Chain of D(2) dopamine receptor (Homo sapiens) (P14416 whole entry, looked up): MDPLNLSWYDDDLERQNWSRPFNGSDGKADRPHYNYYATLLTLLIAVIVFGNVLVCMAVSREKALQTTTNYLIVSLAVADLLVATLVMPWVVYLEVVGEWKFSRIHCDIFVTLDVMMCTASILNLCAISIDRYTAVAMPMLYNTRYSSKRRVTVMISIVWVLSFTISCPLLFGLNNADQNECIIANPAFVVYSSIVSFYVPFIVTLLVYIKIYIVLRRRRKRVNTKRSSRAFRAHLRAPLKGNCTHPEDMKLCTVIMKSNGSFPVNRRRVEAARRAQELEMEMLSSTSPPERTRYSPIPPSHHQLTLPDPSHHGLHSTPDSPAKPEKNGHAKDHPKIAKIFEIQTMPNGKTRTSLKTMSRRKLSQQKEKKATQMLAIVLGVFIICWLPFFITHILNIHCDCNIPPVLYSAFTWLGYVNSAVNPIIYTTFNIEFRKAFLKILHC
Chain of 5-hydroxytryptamine receptor 2A (Homo sapiens) (P28223 whole entry, looked up): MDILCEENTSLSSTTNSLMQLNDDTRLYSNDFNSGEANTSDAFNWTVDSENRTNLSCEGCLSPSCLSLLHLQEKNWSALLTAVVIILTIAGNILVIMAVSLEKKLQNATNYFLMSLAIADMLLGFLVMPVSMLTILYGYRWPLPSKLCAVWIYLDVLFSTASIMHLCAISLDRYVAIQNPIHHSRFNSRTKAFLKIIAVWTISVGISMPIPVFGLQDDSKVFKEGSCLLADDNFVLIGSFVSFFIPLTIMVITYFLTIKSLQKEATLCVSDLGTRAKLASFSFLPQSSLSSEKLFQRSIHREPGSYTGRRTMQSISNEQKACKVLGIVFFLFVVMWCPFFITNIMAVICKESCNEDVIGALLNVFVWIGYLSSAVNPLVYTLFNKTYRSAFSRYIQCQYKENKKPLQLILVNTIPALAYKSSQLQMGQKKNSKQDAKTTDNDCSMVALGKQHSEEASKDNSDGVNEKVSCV

For `Cc1ccccn1`, the Potency result in [1], in test [2], in test [3], in [4], in test [5] and in test [6] was “inactive” throughout. For the same compound, the Potency result in test [7], in test [8], in test [9], in test [10], in test [11] and in test [12] was “inactive” each time. Also, the Potency result in test [13], in test [14], in [15], in test [16], in test [17] and in test [18] was “inactive” each time. Moreover, the Potency result in test [19] and in test [20] was “inactive” in each case.
Consider `CNCC(O)c1ccc(O)c(O)c1` (centres undefined), for which the Potency result in test [1], in [8], in test [9] and in test [10] was “inactive” each time. Moreover, the Potency in test [20] was 5.31 µM (active).
Regarding `NCCc1cnc[nH]1`, the Potency entry in [1], in test [2], in test [3], in test [4], in [5] and in test [6] was “inactive” in each case. In addition, the Potency result in test [7], in test [8], in test [9], in [10], in [11] and in test [12] was “inactive” each time. In addition, the Potency entry in test [13], in test [14], in test [15], in [16], in test [17] and in test [19] was “inactive” each time. The Potency result in test [20] is “inactive”.
Turning to `CCCC(=O)OC(C)(C)Cc1ccccc1`, the Potency entry in test [1], in test [2], in test [3], in test [4], in test [5] and in test [6] was “inactive” throughout. In addition, the Potency result in test [7], in test [8], in test [9], in test [10], in test [11] and in [12] was “inactive” each time. For the same compound, the Potency entry in [13], in [14], in [15], in [16], in test [18] and in test [19] was “inactive” in each case. Also, in test [20], the Potency result is “inactive”.
`CC(=O)Nc1ccccc1O`: the Potency result in test [1], in test [2], in test [3], in [4], in test [5] and in test [6] was “inactive” each time. For the same compound, the Potency result in test [7], in test [8], in test [9], in [10], in test [11] and in test [12] was “inactive” throughout. The Potency entry in test [13], in test [14], in test [15], in [16], in test [17] and in [18] was “inactive” each time. Moreover, the Potency entry in test [19] and in test [20] was “inactive” throughout.
Consider `SCCc1cnccn1`, for which the Potency entry in [1], in test [2], in [3], in test [4], in test [5] and in test [6] was “inactive” in each case. Besides, the Potency result in test [7], in test [8], in [9], in test [10], in [11] and in test [12] was “inactive” in each case. For the same compound, the Potency result in test [13], in [14], in test [15], in [17], in test [18] and in test [19] was “inactive” in each case. For the same compound, the Potency entry in [20] was “inactive”.
In the case of `Nc1ccc(C(=O)Nc2ccccc2N)cc1`, the Potency result in test [1], in test [2], in test [3], in [4], in test [5] and in test [6] was “inactive” each time. The Potency result in test [7], in [8], in test [9], in test [10], in test [11] and in [12] was “inactive” each time. In addition, the Potency entry in [13], in test [14], in test [15], in [17] and in [20] was “inactive” throughout.
